Experimental findings from PubChem BioAssay AID602393 (Broad Institute, 2012) are described below.

Out of some 350,000 compounds screened, about 7,000 (2%) were called active. Shown is part of a subset that was picked to be rich in actives. Unmarked numbers belong to inactive results. Rule as the data show it: active = activation above about 40%; inconclusive = no clear call, values can overlap the other calls; inactive = below that.

The experiment can be described thus: raisers of Bmi1 knock-in reporter signal – mouse ES cells, Bmi1 luciferase knock-in, single point, esBAF inhibitor project, primary screen (AID 602393).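 Also: 0% = median of the plate's neutral control wells and 100% = double that signal; a rise in the Bmi1 reporter signal indicates esBAF inhibition.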 As to conditions: 24 h, at 12.5 µM, stronger effect = higher value, 100% = twice the neutral-well signal.
Take `CCCNC(=O)[C@@H]1[C@@H](CO)[C@@H]2Cn3c(cccc3=O)[C@H]1N2C(=O)C1CCC1`: the reporter increase was 3.3%.
As for `CO[C@H]1CN(C)C(=O)c2cc(NC(=O)c3cc(C)on3)ccc2OC[C@H](C)N(C(C)=O)C[C@H]1C`, the figure is 0.72%.
As for `C[C@@H](O)C#Cc1cnc2c(c1)C(=O)N([C@@H](C)CO)C[C@H](C)[C@@H](CN(C)CC1CCCCC1)O2`, the reporter increase was -1.99%.
On to `Cc1ccc(-c2noc(CC(c3ccccc3)c3ccccc3)n2)cc1`, for which the reporter increase was 0.61%.
Then `Cc1ccc(S(=O)(=O)Nc2ccc3c(c2)C(=O)N([C@H](C)CO)C[C@H](C)[C@@H](CN(C)S(=O)(=O)c2cn(C)cn2)OCCCC[C@H](C)O3)cc1`, with -6.8%; and `O=C(Nc1ccc(N2CCOCC2)cc1)c1ccc(-c2ccccc2[N+](=O)[O-])o1`, with 22.9% (active).
As for `COC(=O)/C(=C1\Oc2ccc(C(C)(C)C)cc2S1)C(F)(F)F`, the figure is 53.4% (active); as for `O=S(=O)(NCCOc1cccc2cccnc12)c1ccc(F)cc1`, 11.1%; as for `CCCn1c(C)cc(/C=C(\C#N)C(=O)OCC(=O)N(C)c2c(N)n(Cc3ccccc3)c(=O)[nH]c2=O)c1C`, 9.72%.
As for `CO[C@@H]1CN(C)C(=O)c2cc(NC(=O)Nc3ccc4c(c3)OCO4)ccc2OC[C@@H](C)NC[C@@H]1C`, the figure is 73.2% (active); as for `C[C@H](CO)N1C[C@H](C)[C@H](CN(C)C(=O)CCC(F)(F)F)OCCCC[C@H](C)Oc2ccc(NS(=O)(=O)c3ccc(F)cc3)cc2C1=O`, -0.446%.
As to `CCCNC(=O)N(C)C[C@H]1Oc2cc(C#C[C@@H](C)O)ccc2S(=O)(=O)N([C@H](C)CO)C[C@H]1C`, the reporter increase was -0.613%.
As for `Fc1cccc(Cc2c(-c3cccc(Cl)c3)nc3ccc(Br)cn23)c1`, the figure is 57.3% (active); as for `Cc1cc(NC(=O)c2ccc(F)cc2)ccc1NC(=O)c1ccco1`, -3.11%; as for `CO[C@H]1CN(C)C(=O)c2cc(NC(=O)C3CC3)ccc2OC[C@H](C)N(CC2CCCC2)C[C@@H]1C`, -2.34%.
On to `O=C(NCCCc1ccccc1)c1cc(COc2c(F)cccc2F)on1`, for which the reporter increase is 17.5%.
Then `C[C@H]1CN([C@@H](C)CO)S(=O)(=O)c2ccc(C3=CCCC3)cc2O[C@@H]1CN(C)Cc1ccccc1`, with 1.2%.
With `O=C(C[C@@H]1CC[C@H]2[C@@H](COC[C@H](O)CN2C(=O)Nc2ccccc2)O1)NCc1ccccc1F`, the reporter increase was 4.71%.
Then `COc1cccc(C(=O)Nc2nnc(S(=O)(=O)N3CCOCC3)s2)c1`, with 1.13%.
Then `COc1ccccc1Nc1ncc(C(C)=O)c(C)n1`, with 43.9% (active); and `COc1ccc(NS(=O)(=O)c2ccc3oc(SCC(N)=O)nc3c2)cc1`, with 4.52%.
As for `CO[C@H]1CN(C)C(=O)c2cc(NC(=O)Nc3ccccc3)ccc2OC[C@@H](C)N(C(=O)Nc2c(C)noc2C)C[C@@H]1C`, the figure is 3.56%.
With `C[C@@H]1CN([C@H](C)CO)C(=O)c2cc(NS(=O)(=O)c3ccc(Cl)cc3)ccc2O[C@@H]1CN(C)CC1CCCCC1`, the reporter increase was 5.96%.
As to `Cc1ccc(NC(=O)C2CC(=O)N(c3ccc4c(c3)OCCO4)C2)cc1S(=O)(=O)N1CCCCCC1` (stereo not given), the reporter increase is 1.1%.
Then `COc1ccccc1NC(=O)N[C@H]1CC[C@H](CCNS(=O)(=O)c2ccc(Cl)cc2)O[C@H]1CO`, with 16.7%.
As for `CC(C)C(=O)Nc1ccc2c(c1)oc1ccccc12`, the figure is 60.1% (active); as for `O=C(CC(F)(F)F)N1C[C@H]2[C@@H](c3ccccc31)[C@H](CO)N2C(=O)Cc1cccnc1`, -1.13%.
Then `CC(=O)Nc1ccc2c(c1)C(=O)N(C)[C@H]1CC[C@@H](CC(=O)NCC3CC3)O[C@H]1CO2`, with 9.13%.
Take `COc1ccc(C(=O)Nc2ccnn2C2CCN(Cc3ccncc3)CC2)cc1`: the reporter increase is 4.74%.
As for `COc1cc(Cl)ccc1OCc1cc(C(=O)N2CC[C@@H]3CCCC[C@H]3C2)no1`, the figure is 52.6% (active).
With `COc1ccc(S(=O)(=O)Nc2cccc3c2O[C@@H](CN(C)S(=O)(=O)c2ccccc2)[C@@H](C)CN([C@@H](C)CO)C3=O)cc1`, the reporter increase is 1.5%.
As for `O=C(c1c(Cl)nc2sccn12)N1CCCc2ccccc21`, the figure is -5.89%; as for `C[C@H](CO)N1C[C@H](C)[C@H](CN(C)S(=O)(=O)c2ccccc2)Oc2cc(Br)ccc2S1(=O)=O`, 3.8%.
As to `Cc1ccc(-c2nnc(SC(C)C#N)n2N)cc1` (stereo not given), the reporter increase was 0.696%.
As for `C/C(=N\c1nc2ccccc2n1C)c1cc(Cl)ccc1O`, the figure is -2.25%; as for `Cc1ccc(C)c(OCc2cc(C(=O)N3CCN(c4cnccn4)CC3)no2)c1`, 3.21%; as for `C[C@H](CO)N1C[C@H](C)[C@@H](CN(C)C(=O)c2ccncc2)Oc2cc(C3=CCCCC3)ccc2S1(=O)=O`, 2.87%.
As for `COc1cccc(-c2cnc3c(c2)C(=O)N([C@H](C)CO)C[C@@H](C)[C@H](CN(C)Cc2ccc(F)cc2)O3)c1`, the figure is 1.81%; as for `Cc1occc1C(=O)Nc1cccc(Cn2cccn2)c1`, 10.4%; as for `COc1ccccc1-c1cc2nc(NCc3cccc(Cl)c3)ccn2n1`, -5.22%.
Then `Cc1ccnc(NC(=O)CNC(=O)c2ccccc2)c1`, with 20.5%; and `N#C/C=C1\Sc2ccccc2C(=O)N1CC(=O)N1CCN(S(=O)(=O)c2ccccc2)CC1`, with 76.9% (active); and `CN1C(=O)c2cc(NC(=O)c3cscn3)ccc2OC[C@H]2O[C@@H](CC(=O)NCC3CC3)CC[C@H]21`, with 1.7%.
Take `Cc1nonc1C1CCCN1C(=O)c1cc(COc2cccc(C(F)(F)F)c2)on1` (stereo not given): the reporter increase was -1.7%.
Then `O=C(c1ccccc1)N1C[C@@H]2[C@H](c3ccccc31)[C@@H](CO)N2Cc1cc(F)ccc1F`, with -1.5%; and `CCCNC(=O)Nc1ccc2c(c1)OC[C@@H](C)N(CC1CCCC1)C[C@@H](C)[C@H](OC)CN(C)C2=O`, with 6.43%.
Then `C[C@@H]1CN([C@H](C)CO)C(=O)c2cc(NC(=O)c3ccncc3)ccc2O[C@H]1CN(C)C(=O)Nc1ccc(C(F)(F)F)cc1`, with 8.53%; and `COc1ccc(NC(=O)Nc2ccc3c(c2)C(=O)N([C@@H](C)CO)C[C@@H](C)[C@@H](CN(C)C(=O)Nc2ccc(F)cc2)OCCCC[C@@H](C)O3)cc1`, with 4.33%.
As for `CCOC(=O)c1ccc(NC(=O)Cc2cccs2)cc1`, the figure is 49.7% (active); as for `C[C@H](CO)N1C[C@H](C)[C@H](CN(C)C(=O)Nc2ccc3c(c2)OCO3)Oc2ccc(NS(=O)(=O)c3ccc(Cl)cc3)cc2CC1=O`, 4.87%.
For the compound `COc1ccccc1C(=O)Nc1ccc2c(c1)C(=O)N(C)C[C@@H](OC)[C@@H](C)CN(CC1CC1)[C@@H](C)CO2`, the reporter increase was 2.64%.
Then `CCc1sc(C(=O)N2CCN(CC(=O)Nc3cccc(F)c3)CC2)cc1C`, with 79.7% (active); and `CN1C(=O)c2cc(NC(=O)Nc3ccccc3Cl)ccc2OC[C@H]2O[C@@H](CC(=O)O)CC[C@H]21`, with 3.49%; and `C[C@H](CO)N1C[C@H](C)[C@H](CN(C)Cc2ccncc2)Oc2ccc(NC(=O)C3CCCCC3)cc2CC1=O`, with 4.88%.
Then `COc1ccc(C=C(C#N)C#N)c(CSc2ccccn2)c1`, with -8.92%; and `O=C(COC(=O)c1ccc(O)cc1O)c1ccc2c(c1)OCCO2`, with 90.2% (active).
On to `COc1ccccc1-c1cn(CC[C@H]2CC[C@H](NC(=O)Cc3ccccn3)[C@H](CO)O2)nn1`, for which the reporter increase is 0.363%.
Then `CO[C@H]1CN(C)C(=O)c2cc(NC(=O)NC(C)C)ccc2OC[C@H](C)N(C(=O)CN(C)C)C[C@H]1C`, with -0.455%; and `COc1ccc(CN(C)C[C@H]2OCCCC[C@H](C)Oc3ccc(NC(=O)NC4CCCCC4)cc3C(=O)N([C@@H](C)CO)C[C@@H]2C)cc1`, with 2.7%; and `CCC(=O)Nc1ccc2c(c1)OC[C@H](C)N(Cc1ccccc1F)C[C@H](C)[C@@H](OC)CN(C)C2=O`, with 0.435%.
For the compound `CO[C@@H]1CN(C)C(=O)c2cc(NC(=O)c3ccccc3F)ccc2OC[C@@H](C)N(CC2CC2)C[C@H]1C`, the reporter increase is 1.73%.
Then `CCOC(=O)c1[nH]c(C)c(C(=O)OCC(=O)N2c3ccccc3CC2C)c1C` (stereo not given), with -0.495%; and `CC(C)CC#Cc1cnc2c(c1)C(=O)N([C@H](C)CO)C[C@H](C)[C@@H](CN(C)C(=O)Cc1cccnc1)O2`, with -2.07%; and `CCc1cc2c(=O)c(-c3nc4ccccc4n3C)c(CCCC(=O)O)oc2cc1OC(=O)C(C)(C)C`, with 6.89%.
As for `Brc1ccccc1C1N=C(c2ccccc2)NO1` (stereo not given), the figure is 54.3% (active).
As for `COC(=O)c1ccc(/C=C/c2c(-c3ccc(OC)cc3)sc3ccccc23)cc1`, the figure is 0.121%.
On to `COCC(=O)N1C[C@@H](C)[C@H](OC)CN(C)C(=O)c2ccc(NC(=O)c3ccc(F)cc3)cc2OC[C@H]1C`, for which the reporter increase was -1.39%.
Then `CN1C(=O)c2cc(NC(=O)Nc3ccccc3F)ccc2OC[C@H]2O[C@@H](CC(=O)Nc3cccc(Cl)c3)CC[C@@H]21`, with 20.4%; and `O=C(C[C@H]1C=C[C@@H](NC(=O)C2CC2)[C@H](CO)O1)NCC1CC1`, with -2.61%.
As for `Cc1cc(C(=O)Nc2cccc3c2O[C@@H](CN(C)S(=O)(=O)c2ccc(F)cc2)[C@@H](C)CN([C@H](C)CO)C3=O)n(C)n1`, the figure is 5.98%; as for `COc1ccc(C2=NN(C(=O)CSc3nc(=O)n4ccc(C)cc4n3)C(c3ccc(C)cc3)C2)cc1` (stereo not given), 9.03%.
For the compound `COc1cccc(NC(=O)N[C@@H]2C=C[C@H](CC(=O)NCc3ccccn3)O[C@H]2CO)c1`, the reporter increase was -1.55%.
With `CCOC(=O)c1c(C)[nH]c(C(=O)OCC(=O)N2CCCC2=O)c1C`, the reporter increase was 47% (active).
Then `O=C(OCC(O)C(O)COC(=O)c1ccccc1)c1ccccc1` (stereo not given), with -4.1%; and `CCOC(=O)C1CCCN(C(=O)c2cncc(Br)c2)C1` (stereo not given), with -6.09%.
